SMILES strings stand for the structures. In all, about 58,000 compounds went through this assay and about 3,400 (5.9%) were called active. The full list was thinned out, with actives kept by preference. A number with no mark means an inactive call.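 How the source made its calls: active means luminescence count or its row- and column-corrected plate score outside the 99.7% band of the plate's sample wells, on either side; inactive means the rest.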 Where a SMILES comes first, the peptide text is derived from it. The star is where a group is joined. Bz = O=C(c1ccccc1)*

D(1A) dopamine receptor (Homo sapiens), sequence (P21728 whole entry, looked up): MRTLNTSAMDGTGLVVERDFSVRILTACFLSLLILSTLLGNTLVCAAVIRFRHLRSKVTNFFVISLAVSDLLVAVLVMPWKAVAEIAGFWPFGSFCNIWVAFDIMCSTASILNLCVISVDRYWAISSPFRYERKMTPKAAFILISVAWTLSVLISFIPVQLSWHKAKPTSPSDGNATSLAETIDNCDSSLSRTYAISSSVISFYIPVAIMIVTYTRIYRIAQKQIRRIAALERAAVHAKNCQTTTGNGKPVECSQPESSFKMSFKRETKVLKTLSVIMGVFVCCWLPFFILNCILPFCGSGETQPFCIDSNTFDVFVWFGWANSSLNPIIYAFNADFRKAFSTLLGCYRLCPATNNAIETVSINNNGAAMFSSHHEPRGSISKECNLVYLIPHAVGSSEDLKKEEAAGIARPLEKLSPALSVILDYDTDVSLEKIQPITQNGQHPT

This experiment addresses D(1A) dopamine receptor (Homo sapiens) (UniProt P21728). Kind of experiment: D1 CRE-luciferase signal change, two-sided – cell-based, HEK293 D1, dopamine EC30, D1 allosteric modulator project, primary screen (AID 641). The note with it: dopamine EC30 potentiation, at 10 µM, actives deviate in either direction.
For the compound `CCCn1c(C(O)c2ccc(OCC)cc2)nc2ccccc21` (configuration not stated), the B-score was -0.886.
The value for `Cn1nnnc1SCc1cc(=O)[nH]c2ccccc12` was 0.325; that for `O=C(CSc1nc(-c2ccco2)cc(C(F)(F)F)n1)N1CCc2ccccc2C1` was 0.312; that for `O=c1cc(-c2ccccc2)nc(N2CCCCC2)[nH]1` was 4.97 (active).
Next, `Cc1ccc(N2C(=O)c3oc4ccccc4c(=O)c3C2c2cccnc2)nc1` (configuration not stated): 0.194.
Next, `COC(=O)Nc1c(C)n(C)n(-c2ccccc2)c1=O`: -1.4; `Cn1c(=O)c2[nH]c(NCC3CCCO3)nc2n(-c2ccccc2)c1=O` (configuration not stated): 2.53 (active).
As for `CC(=O)Nc1ccc(N2CCOCC2)c(C(=O)Nc2cccc(C)c2)c1`, the B-score is -0.395.
Next, `CCOC(=O)C1=C(C)NC(=O)N(C(C)=O)C1c1ccc(Cl)cc1` (configuration not stated): -0.258; `O=C(NCc1ccco1)c1cccn2c(=O)c3cc(Br)ccc3nc12`: -0.861; `COc1cccc(CNC(=O)C2CCN(S(=O)(=O)c3cccc4cccnc34)CC2)c1`: 0.421.
The value for `COC(=O)C1=C(C)NC(=O)NC1/C=C/c1ccccc1` (configuration not stated) was 0.394; that for `O=C(O)c1ccc(-n2cccc2)cc1O` was -0.446; that for `CCCSc1nc2c(c(=O)[nH]c(=O)n2C)n1CCc1ccccc1` was 18 (active).
With `Cc1cc(C)nc(SCc2ccccc2C#N)n1`, the B-score is 1.42.
Next, `CCc1ccccc1NC(=O)c1cccs1`: -0.318.
Next, `C/C(Cl)=C\Cn1c(Nc2cccc(C)c2)nc2c1c(=O)n(C)c(=O)n2C`: 13.2 (active); `Cc1noc(C)c1S(=O)(=O)N1CCCC(C(=O)Nc2nccs2)C1` (configuration not stated): -0.254; `Cc1ccc(-c2noc(CCC(N)=O)n2)cc1`: -0.953.
Consider `CC1(C)Cc2c(sc3nc4n(c(=N)c23)CCCCC4)CO1`, for which the B-score was 0.888.
Next, `Cc1ccc(-c2noc(-c3ccccc3C(=O)NCC3CCCO3)n2)cc1` (configuration not stated): -0.376; `O=C(NCc1ccc2c(c1)OCO2)C1CCCN(S(=O)(=O)c2cccs2)C1` (configuration not stated): -0.0139.
The value for `O=P(c1cccs1)(c1cccs1)c1cccs1` was -0.658.
Next, `Cc1cc(C(=O)N2CCN(c3ccccn3)CC2)c(C)o1`: -0.0773; `COc1cc2cc(CN(CCN3CCCC3)C(=O)Nc3ccccc3Cl)c(=O)[nH]c2cc1OC`: -0.557.
In the case of `CCC/C(O)=C1\C(=O)CC(C)(C)CC1=Nc1ccccc1OC`, the B-score is 0.24.
The value for `CCCC(=O)C1=C(N(C)c2ccccc2)CC(C)(C)C(C(=O)OC)C1=O` (configuration not stated) was 0.78.
Next, `Cc1ccc(C)n1C(Cc1ccccc1)C(=O)O` (configuration not stated): 1.32.
Next, `CCCNS(=O)(=O)c1ccc2c(c1)CCCN2C(C)=O`: -1.43; `CCc1cc(=O)oc2cc(OCC(=O)N3CCCc4ccccc43)ccc12`: 8.41 (active); `CN(Cc1ccccc1)c1nc2c(c(=O)[nH]c(=O)n2C)n1CCSc1nc2ccccc2[nH]1`: 1.93.
`Cc1cc(C)nc(-n2nc(C)cc2NC(=O)c2ccc(Br)o2)n1`: the B-score is 6.02 (active).
The value for `Cc1cccc(-n2nc3c(c2NC(=O)c2ccc(Br)o2)CSC3)c1C` was 0.109; that for `CC(C)NS(=O)(=O)c1ccc(NC(=O)c2cccnc2)cc1` was 1.41; that for `COC(=O)C1=C(C)NC2=C(C(=O)c3ccccc32)C1c1ccc(-c2ccc(C(=O)O)cc2)o1` (configuration not stated) was 6.14 (active).
The value for `COc1ccccc1NC(=O)C1=C(C)NC2=C(C(=O)CCC2)C1c1ccc(C)o1` (configuration not stated) was 0.26.
Next, `COc1cccc(N2C(=O)C3CCCN3C2c2ccc(F)cc2)c1` (configuration not stated): 0.0389; `CCNC(=O)CCc1nc(-c2ccc(C(C)(C)C)cc2)no1`: -0.735; `CC1CCCN(C(=O)c2ccc3c(c2)C(=O)N(CCC2=CCCCC2)C3=O)C1` (configuration not stated): -0.192.
As to `CN(C)Cc1c(C#N)c2ccccc2n1C`, the B-score is -1.12.
As for `O=C(O)[C@@H]1CCCN1c1ncnc2sc3c(c12)CCC3`, the B-score was -0.0144.
`CCOC(=O)c1cnc2sccn2c1=O`: the B-score was -0.341.
Next, `CC(=O)NCCc1ccc(S(=O)(=O)N(C)C2CCS(=O)(=O)C2)cc1` (configuration not stated): 1.13; `CCCOC(=O)c1[nH]c2c(c1C)C(=O)CC(c1cc(OC)c(OC)c(OC)c1)C2` (configuration not stated): -3.89 (active).
The value for `CCOC(=O)c1ccc(N2C(=O)CC(N3CCC(C(=O)OCC)CC3)C2=O)cc1` (configuration not stated) was -0.257; that for `COc1ccc(C(=O)Cn2nnc(-c3ccc(N4CCOCC4)cc3)n2)cc1OC` was 0.758.
Next, `Cc1cc2cc(CNC(=O)c3ccc(S(=O)(=O)N4CCOCC4)cc3)ccc2[nH]1`: 0.133; `CC(C[N+](C)(C)C)OC(N)=O` (configuration not stated): 0.394; `CCSc1nc(C)nc2c1oc1ccccc12`: 10.5 (active).
In the case of `COc1ccc(N2CCN(CCNC(=O)CCN3C(=O)COc4ccccc43)CC2)cc1`, the B-score was -0.0397.
The value for `C/C(=C\C(=O)c1ccccc1)Nc1cccc(O)c1` was 4.14 (active); that for `COc1ccc2c(Cl)c(-c3nnco3)sc2c1` was -2.33; that for `CC1CCN(Cc2nc3c(c(=O)n(C)c(=O)n3C)n2CCc2ccccc2)CC1` was 0.377.
The value for `O=C(CCCCn1c(=O)[nH]c2ccccc2c1=O)NCc1ccc2c(c1)OCO2` was 0.766; that for `Cc1cc(C)c2nc(N3CCCC3)c(C#N)cc2c1` was 0.082; that for `Cc1ccc(S(=O)(=O)NC(C)C(=O)Nc2ccccc2C(=O)N2CCCC2)cc1` (configuration not stated) was -1.42.
The value for `CCOC(=O)C1Cn2c(nc3c(c2=O)C(C)(CC)Cc2ccccc2-3)S1` (configuration not stated) was -0.309; that for `O=c1c2c(nc3n1CCCCC3)sc1c(O)cccc12` was -6.41 (active).
For the compound `COc1ccc(OC)c2sc(NC(=O)C3COc4ccccc4O3)nc12` (configuration not stated), the B-score was 1.13.
Next, `CNC(=O)C1CC(=O)N(Cc2ccc3c(c2)OCO3)C(=Nc2ccc(F)cc2)S1` (configuration not stated): -4.24 (active); `CCOC(=O)N1CCN(C(=O)c2cnc3n(c2=O)CCS3)CC1`: 0.461; `O=S(N1CCCCCC1)C12CC3CC(CC(C3)C1)C2` (configuration not stated): -1.48.
The value for `Cc1occc1C(=O)Nc1nnc(C2CCCCC2)s1` was 0.299; that for `CCOc1ccccc1/C=c1\sc2nc(-c3ccco3)nn2c1=O` was -0.399; that for `Cc1ccccc1C(=O)Nc1cccc(-c2nnc(SCC(=O)O)n2C)c1` was -0.574.
Consider `CCC(C)NC(=O)N[C@@H](CCSC)C(=O)O` (some centres not stated), for which the B-score was -0.322.
Turning to `O=C1C(C=NCC2CCCO2)=C(O)c2ccccc21` (configuration not stated), the B-score was -0.132.
With `O=C(O)Cc1ccc(NC(=O)c2cccs2)cc1`, the B-score was -1.14.
On to `COCCN1Cc2cccc(C(=O)Nc3ccccc3OC)c2C1=O`, for which the B-score is 0.446.
Take `C=CCSc1nc2c(c(=O)[nH]1)C(C(C)C)C(C#N)=C(N)O2` (configuration not stated): the B-score was 10.1 (active).
`CN(c1nc2ccccc2n2c(-c3ccco3)nnc12)S(=O)(=O)c1ccccc1`: the B-score is 1.04.
The value for `CC(c1cccnc1)N(CCN(C)C)C(=O)Nc1ccc(Cl)c(Cl)c1` (configuration not stated) was -1.22 (active); that for `COc1ccc(OC)c(Nc2nc(-c3ccc(O)c(O)c3)cs2)c1` was -0.798; that for `CCC(=O)c1cc2c(cc1NC(=O)c1cccs1)OCCO2` was 1.41.
For `CC(=O)Nn1cc2c(=O)n(C)c(=O)n(C)c2c1`, the B-score is 0.00279.
Next, `COc1cc(OC)c(NC(=O)c2ccc(Br)o2)cc1Cl`: -0.284; `COc1ccc(Nc2cc(C)nc(-n3nc(C)cc3C)n2)cc1`: 7.36 (active).
The value for `COc1ccc(CCn2nnnc2C(c2ccccc2)N2CCN(C)CC2)cc1OC` (configuration not stated) was 0.116; that for `CCc1c(O)nc(SCC(=O)N2CCCCC2)n(-c2ccccc2C)c1=O` was 0.0102; that for `Cc1cccn2c(=O)c3cc(C(=O)NCc4ccccn4)n(C)c3nc12` was 0.762.
The value for `O=C(NCCCNCc1ccccc1)c1ccc(/C=N/O)nc1` was -0.581; that for `O=S(=O)(c1cccs1)N1CCN(Cc2ccccc2)CC1` was 0.549; that for `COc1ccc(S(=O)(=O)Nc2ccc(S(=O)(=O)N3CCCCC3)cc2)cc1OC` was 5.58 (active).
Take `O=C(C1CCCO1)N(Cc1ccccc1)c1ccccc1` (configuration not stated): the B-score is 0.947.
The value for `C=CCNc1nc(C)nc(OC)n1` was 0.422.
In the case of `Cc1ccc(N(CC(O)CN2CCCC2)S(=O)(=O)c2ccccc2)cc1` (configuration not stated), the B-score was 0.09.
The value for `COC(=O)COc1ccc2oc(=O)cc(C)c2c1` was 0.00198.
Next, `COc1ccc(CCN(C)C(=O)C2CCCN(Cc3ccc(OC)c(OC)c3)C2)cc1OC` (configuration not stated): 5.3 (active).
Next, `Cc1ccc(-c2nn(-c3ccccc3)cc2CN(Cc2ccccc2)C(=O)CCC(=O)O)o1`: 13.6 (active).
As to `O=C(NC(Cc1ccccc1)C(=O)N1CCCC1C(=O)O)c1ccccc1` (stereo not drawn) (Bz-Phe-Pro-OH; configuration not given here), the B-score was 0.682.
The value for `CC(=O)NC(C)(C)C1CC=C(C)/C(=N\O)C1` (configuration not stated) was 0.674; that for `O=C(c1cnn2ccccc12)N1CCc2ccccc21` was -0.641; that for `Cc1nn2c3ccccc3nc2n(C)c1=O` was 0.34.
Next, `CCCc1nc2ccccc2c(C(=O)OCc2nnc(-c3cc(OC)c(OC)c(OC)c3)o2)c1CC`: 2.19.
The value for `C=CCn1cnc2scc(-c3ccccc3)c2c1=O` was 10.5 (active); that for `CCOC(=O)c1[nH]c2c(c1C)C(=O)CC(c1ccc(N(C)C)cc1)C2` (configuration not stated) was -1.04.
Consider `Cn1cccc1C(=O)NC(=O)COC(=O)Cc1coc2ccc3ccccc3c12`, for which the B-score was -0.19.

The values are drawn from PubChem BioAssay AID641 (Vanderbilt High Throughput Screening Facility, 2007).
